# From ChEMBL document CHEMBL4513216, “Probing the Open Global Health Chemical Diversity Library for Multistage-Active Starting Points for Next-Generation Antimalarials” (ACS Infect Dis, 2020)
# The whole screen tested about 69,000 compounds, of which about 8,600 (12%) showed an effect of 50% or more. Shown is part of a subset that was picked to be rich in strong results.
# Test system: Plasmodium berghei
# Assay: Screen against P. berghei liver stage (PbLuc), transformed with Luciferase, at 10uM
# Assay type: functional, HepG2
# Settings: tested at 10 uM
row,SMILES,INHIBITION
1,CCn1cc(CN2CCCN(C(=O)CCc3cccs3)CC2)cn1,11.4%
2,Cn1nc(C(=O)NC2(c3ccccc3)CCC2)ccc1=O,-4.35%
3,CC(=O)N(Cc1ncc(C)o1)C1CCN(Cc2sc(C)nc2C)C1 (stereo not given),-2.19%
4,OCCNc1cc(N2CCC(n3cc(C4CCCC4)nn3)CC2)ncn1,28%
5,O=C(O)C1(Cc2ccccc2Cl)CCN(c2ncccc2F)CC1,43.5%
6,CN(C)[C@@H]1CN(Cc2ccoc2)C[C@@H]2CCCO[C@@H]21,25.6%
7,O=C(NCCCN1CCOCC1)c1ccn(COc2ccc(F)cc2)n1,-41.2%
8,COCCCN1Cc2cccc(NC(=O)C(C)(C)C)c2C1,-21.1%
9,CCn1cc(C(=O)NCCc2nc(-c3ccc(C)cc3)n[nH]2)c(C)n1,12.8%
10,CCc1ccc(C(=O)O)cc1S(=O)(=O)N(C)c1cccc(C)c1,59.1%
11,Cc1cccc(OC2(C(=O)O)CCN(C(=O)CCc3ccco3)CC2)c1,16.6%
12,CCN1CC2(CNCCN(C(=O)Nc3ccccc3)C2)CC1=O (stereo not given),-80%
13,Cc1n[nH]c(C)c1-c1cc(-c2ccc[nH]2)nc(N)c1C#N,7.22%
14,Cc1ccc(C(=O)Oc2cc(=O)n3cccc(C)c3n2)cc1,59.8%
15,NC(=O)c1nc(-c2ccc(Cl)cc2Cl)oc1N,-63.4%
16,N[C@@H]1CCN(Cc2cc(-c3ccccc3OC(F)(F)F)no2)C[C@H]1O,-48.3%
17,C=C(C)COc1cccc(C(=O)N2CCC3(CCOCC3)CC2)c1,52.6%
18,c1cc2c(cc1C1(CNC3=NCCN3)CCCC1)OCCO2,27.6%
19,CC(=O)N1CCCN(C(=O)C(C)n2cncn2)CC1 (stereo not given),10%
20,N#Cc1cccc(CN2CC[C@@H]3[C@@H]2CC(=O)N3Cc2cccnc2)c1,22.7%
21,CCOCC(=O)N1CC[C@@H]2O[C@@H](C)C[C@H]2C1,43.9%
22,Cc1cc(C)n(CC2CN(CC(=O)N3CCC3)CCO2)n1 (stereo not given),8.64%
23,Cc1cccc(NC(=O)c2sc(C)nc2C)n1,-9.57%
24,COc1c(C)cnc(CN2CCC(N(C)C(=O)C(C)OC)CC2)c1C (stereo not given),-29.8%

row,SMILES,INHIBITION
1,CCNC(=O)COc1ccccc1N1CCCC(C)C1 (stereo not given),36.2%
2,NC(=O)C1CN(c2ccc(F)cc2)CCN1 (stereo not given),25.8%
3,O=C(c1cscn1)N1CCCC2(CCN2Cc2cccc(F)c2)C1 (stereo not given),64.7%
4,O=C(NC1CC1)[C@H]1C[C@H]2OCC[C@H]2N(Cc2ccc3ccccc3n2)C1,38.1%
5,CCSCCC(=O)NCCn1nc2ccccn2c1=O,37.7%
6,COc1cccc(-c2noc3c2CN(c2ncnc4c2CCC4)CC3)c1,89.6%
7,O=C(NCC1CC1)c1nc(COc2ccc3c(c2)OCO3)no1,-12.6%
8,CC(C)c1noc(CN2CCC(c3nc4cc(Cl)ccc4o3)CC2)n1,67.9%
9,Cc1cccc(-c2ccc(C(=O)NCC3CCCO3)c(=O)[nH]2)c1 (stereo not given),-29.1%
10,CCC(C)(COc1ncccc1Cl)NCC(=O)NC1CCCCC1 (stereo not given),68.5%
11,CN(C)C(=O)CN1CCC2(CCCN(Cc3cccn3C)C2)C1=O (stereo not given),-10.2%
12,NC(=O)C(CNC(=O)COCC(F)(F)F)Cc1ccc(F)cc1 (stereo not given),17.4%
13,Cc1cc(C)n2ncc(CN3CCC(Cn4cc(CO)nn4)CC3)c2n1,20.1%
14,CCc1noc(C(C)N2CCC(N3CCCC3)CC2)n1 (stereo not given),50.4%
15,O=C(c1ccco1)N1CCCC2(CN(Cc3cccs3)CCO2)C1 (stereo not given),2.02%
16,CC(C)(C)c1nc(CN(Cc2cccs2)C2CCS(=O)(=O)C2)cs1 (stereo not given),59.4%
17,COc1ccnc(N2CCN(Cc3ncc(-c4ccccc4)o3)CC2)n1,56%
18,CC(C)(C)c1nc(CN2CCN(C(=O)c3cnccn3)CC2)cs1,20.8%
19,CC(C)OCCCN(Cc1ccncc1)Cc1cccc(F)c1,43.6%
20,CN(C)c1cccc(C(=O)N2C[C@@H]3CC[C@H]2CN(C(=O)C2CCC2)C3)c1,50.3%
21,CN1CCN(C(=O)c2cc3sccc3n2Cc2ccccc2)CC1,11.7%
22,Cc1cc(C(=O)N2CCCC(C)C2)ccc1NCC(=O)N1CCOCC1 (stereo not given),-47.6%
23,Cc1cc(S(=O)(=O)N2CCCc3cc(Br)ccc32)sc1C(=O)O,54.3%
24,Cc1csc(Nc2cc(C3CN(c4ccncn4)C3)nc(C)n2)n1,68.4%

row,SMILES,INHIBITION
1,O=C(CCN1C[C@@H]2CC[C@H]1CN(c1ncccn1)C2)NCc1ccco1,6.67%
2,CCN1CCN(C2CCN(Cc3noc(C4CC4)n3)CC2)C1=O,35.9%
3,CCc1cnc(N)nc1NCCC(=O)NC1CCCCC1,68.4%
4,CC(C(=O)Nc1ccc(C#N)cc1)N1CCc2ccccc21 (stereo not given),-45.2%
5,CCOc1ccc(C#N)cc1NCC(=O)NC1(C#N)CCCC1,-2.53%
6,CC(C)c1nc(C2CCCN2CCCc2nc3ccccc3o2)no1 (stereo not given),26.3%
7,Cc1ccc(N2CCCC(NCc3cccc4c3OCO4)C2)nn1 (stereo not given),16.8%
8,CCN1CCCC(CNC(=O)C2(c3cccc(Cl)c3)CC2)C1 (stereo not given),-2.42%
9,CN1CC2(CCN(CCCOCc3ccccc3)CC2)OC1=O,42.8%
10,CC(C)c1nccn1C1CCCN(C(=O)c2cc(C3CC3)on2)C1 (stereo not given),48.4%
11,Cc1nc(C)c(CN2CCOC(CNc3cccnn3)C2)s1 (stereo not given),41.5%
12,O=C(O)C1(n2cccn2)CCN(Cc2nc(-c3ccccc3)no2)CC1,35.9%
13,Cn1cc(CN2C[C@@H]3COC[C@]3(C(=O)NCCc3ccccc3)C2)cn1,32.2%
14,CN(C)CCOCC1CN(Cc2cccs2)Cc2ccnn2C1 (stereo not given),33.4%
15,CC1N(CC2CC2)C(=O)COC12CCN(C(=O)c1ccno1)CC2 (stereo not given),11.3%
16,Cc1cc(C)n(CNc2nonc2C(N)=O)n1,44.1%
17,Cc1cc(F)ccc1CN1CCC(O)(CN2CCCCC2)C1 (stereo not given),-10.4%
18,COCC1CC2(CCN(CC3CC3)CC2)CN1c1ncccn1 (stereo not given),18.2%
19,CC(C)NC1CCCc2nc(-c3ccccc3)ncc21 (stereo not given),-36.3%
20,CC1CCN(c2nc3cn(-c4ccccc4)c(=O)c-3c[nH]2)CC1,-21.5%
21,CCOCC1CN(Cc2ccc(OC)cc2)Cc2nn(CC3CC3)cc21 (stereo not given),33%
22,CN(CCNC(=O)Nc1ccn(C)n1)Cc1ccc(F)cc1,52.7%
